Results taken from PubChem BioAssay (NCATS).
Records with an inconclusive call do not appear. Activity calls are given as the source filed them. Calls come from the whole dose curve; as a rule, active = well fitted curve in the direction sought with a large enough effect; inconclusive = small, poorly fitted or top-dose-only effect, or another doubt; inactive = no such curve, though single readings can be large; an effect the other way counts as inactive or inconclusive.

Legend:
[1] = qHTS of pediatric cancer cell lines to identify multiple opportunities for drug repurposing: Primary screen for SJ-GBM2 cells (AID 1347091)
Method in brief: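 Cell viability, CellTiter-Glo luminescence; 500-1,000 cells/well, 8- or 11-point titration, 48 h compound exposure at 37 degrees C, 5% CO2. Controls: DMSO neutral, bortezomib 2.3 µM final as positive.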

[2] = qHTS of pediatric cancer cell lines to identify multiple opportunities for drug repurposing: Primary screen for A673 cells (AID 1347092); note: nearly all actives have a fitted effect of over 45% in size
Method in brief: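 A673 cells (500-1,000 cells/well in growth media) were pre-incubated 5 h at 37 degrees C, then exposed to compounds for 48 h. Viability was read as CellTiter-Glo luminescence; concentration-response curves came directly from the primary screen.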

[3] = qHTS of pediatric cancer cell lines to identify multiple opportunities for drug repurposing: Primary screen for SK-N-MC cells (AID 1347093)
Method in brief: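 Metabolically active cells were quantified by ATP-dependent luminescence (CellTiter-Glo, 15 min at room temperature) following 48 h treatment. Cells had been plated at 500-1,000 per well and settled for 5 h beforehand.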

[4] = qHTS of pediatric cancer cell lines to identify multiple opportunities for drug repurposing: Primary screen for BT-37 cells (AID 1347094)
Method in brief: (§1)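 Following a 5-hour attachment period, cells at 500-1,000/well received compounds and were cultured for 48 hours. CellTiter-Glo was added and luminescence read to estimate viable, metabolically active cells.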

[5] = qHTS of pediatric cancer cell lines to identify multiple opportunities for drug repurposing: Primary screen for NB-EBc1 cells (AID 1347095)
Method in brief: as §1

[6] = qHTS of pediatric cancer cell lines to identify multiple opportunities for drug repurposing: Primary screen for U-2 OS cells (AID 1347096); note: nearly all actives have a fitted effect of over 50% in size
Method in brief: (§2)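 Cells (500-1,000/well) rested 5 h, then received compounds for 48 h; metabolically active cells were measured by CellTiter-Glo luminescence. Final concentrations spanned up to 46 µM (MIPE, 11-point) or 0.59 nM-46 µM (NPC, 8-point) in primary screens, 11-point in follow-ups.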

[7] = qHTS of pediatric cancer cell lines to identify multiple opportunities for drug repurposing: Primary screen for NB1643 cells (AID 1347099); note: nearly all actives have a fitted effect of over 50% in size
Method in brief: as §1

[8] = qHTS of pediatric cancer cell lines to identify multiple opportunities for drug repurposing: Primary screen for LAN-5 cells (AID 1347100)
Method in brief: as §2

[9] = qHTS of pediatric cancer cell lines to identify multiple opportunities for drug repurposing: Primary screen for BT-12 cells (AID 1347101); note: nearly all actives have a fitted effect of over 25% in size
Method in brief: as §2

[10] = qHTS of pediatric cancer cell lines to identify multiple opportunities for drug repurposing: Primary screen for Rh18 cells (AID 1347102); note: nearly all actives have a fitted effect of over 65% in size
Method in brief: as §2

[11] = qHTS of pediatric cancer cell lines to identify multiple opportunities for drug repurposing: Primary screen for OHS-50 cells (AID 1347103); note: nearly all actives have a fitted effect of over 40% in size
Method in brief: as §2

[12] = qHTS of pediatric cancer cell lines to identify multiple opportunities for drug repurposing: Primary screen for RD cells (AID 1347104); note: nearly all actives have a fitted effect of over 55% in size
Method in brief: as §1

[13] = qHTS of pediatric cancer cell lines to identify multiple opportunities for drug repurposing: Primary screen for MG 63 (6-TG R) cells (AID 1347105); note: nearly all actives have a fitted effect of over 50% in size
Method in brief: as §1

[14] = qHTS of pediatric cancer cell lines to identify multiple opportunities for drug repurposing: Primary screen for control Hh wild type fibroblast cells (AID 1347106); note: nearly all actives have a fitted effect of over 55% in size
Method in brief: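 Viability after 48 h compound treatment at 37C, 500-1,000 cells/well, read as ATP luminescence with CellTiter-Glo. Primary screens used 11-point (MIPE, 0.78 nM-46 µM) or 8-point (NPC, 0.59 nM-46 µM) final concentrations; follow-up screens used 11-point dilutions.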

[15] = qHTS of pediatric cancer cell lines to identify multiple opportunities for drug repurposing: Primary screen for Rh30 cells (AID 1347107); note: nearly all actives have a fitted effect of over 75% in size
Method in brief: as §2

[16] = qHTS of pediatric cancer cell lines to identify multiple opportunities for drug repurposing: Primary screen for Rh41 cells (AID 1347108); note: nearly all actives have a fitted effect of over 70% in size
Method in brief: as §1

[17] = qHTS of pediatric cancer cell lines to identify multiple opportunities for drug repurposing: Primary screen for Saos-2 cells (AID 1347097); note: nearly all actives have a fitted effect of over 40% in size
Method in brief: as §1

[18] = qHTS of pediatric cancer cell lines to identify multiple opportunities for drug repurposing: Primary screen for SK-N-SH cells (AID 1347098); note: nearly all actives have a fitted effect of over 65% in size
Method in brief: as §2

[19] = qHTS of pediatric cancer cell lines to identify multiple opportunities for drug repurposing: Confirmatory screen for A673 cells (AID 1347110); note: nearly all actives have a fitted effect of over 65% in size
Method in brief: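 A673 cells seeded at 500-1,000 cells/well, rested 5 h, then dosed; primary MIPE 11-point (0.78 nM to 46 µM), NPC (0.59 nM to 46 µM); confirmatory 11-point. CellTiter-Glo luminescence after 48 h.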

[20] = qHTS of pediatric cancer cell lines to identify multiple opportunities for drug repurposing: Confirmatory screen for NB1643 cells (AID 1347109); note: nearly all actives have a fitted effect of over 45% in size
Method in brief: as §2
Potency is the fitted concentration of half-maximal effect.

| Compound | Potency [1] | Potency [2] | Potency [3] | Potency [4] | Potency [5] | Potency [6] | Potency [7] | Potency [8] | Potency [9] | Potency [10] | Potency [11] | Potency [12] | Potency [13] | Potency [14] | Potency [15] | Potency [16] | Potency [17] | Potency [18] | Potency [19] | Potency [20] |
| --- | --- | --- | --- | --- | --- | --- | --- | --- | --- | --- | --- | --- | --- | --- | --- | --- | --- | --- | --- | --- |
| COC(=O)[C@H](CCCN=C(N)N)NS(=O)(=O)c1ccc(C)cc1 | inactive | inactive | inactive | inactive | inactive | inactive | inactive | inactive | inactive | inactive | inactive | inactive | inactive | inactive | inactive | inactive |  |  |  |  |
| COc1cc(O)c2c(c1)C1OC1C[C@H](O)[C@H](O)C(=O)C=CC[C@H](C)OC2=O (some centres not stated) | 8.33 µM (active) | 5.9 µM (active) | 2.35 µM (active) | 19.3 µM (active) | 5.9 µM (active) | 18.7 µM (active) |  | 5.26 µM (active) | 13.7 µM (active) | 16.6 µM (active) | 19.3 µM (active) | 2.35 µM (active) | 18.7 µM (active) |  |  |  | 10.5 µM (active) | 6.07 µM (active) | 11.7 µM (active) |  |
| COc1cccc2c1C(=O)c1c(O)c3c(c(O)c1C2=O)C[C@@](O)(C(=O)CO)C[C@@H]3O[C@H]1C[C@H](N)[C@H](OC2CCCCO2)[C@H](C)O1 (some centres not stated) | 1.18 µM (active) | 2.35 µM (active) | 0.833 µM (active) | 1.93 µM (active) | 0.296 µM (active) | inactive |  | 0.469 µM (active) | 2.43 µM (active) | inactive |  | 13.2 µM (active) |  | inactive | inactive |  | inactive | inactive | 2.61 µM (active) |  |
| C=C1CCC2[C@](C)(CO)C(O)CC[C@]2(C)C1CC=C1C(=O)OCC1O (some centres not stated) | inactive | inactive | inactive | inactive | inactive | inactive | inactive |  | inactive |  | inactive | inactive |  | inactive | inactive | inactive |  | inactive |  |  |
| N#Cc1cc(NC(=O)Nc2nnc(-c3ccncc3)s2)ccc1-c1cn[nH]c1 | inactive | inactive | inactive | inactive | inactive | inactive |  | inactive |  | inactive | inactive | inactive | inactive | inactive | inactive |  |  |  |  |  |
| CC(=O)SCC(Cc1ccccc1)C(=O)NCC(=O)OCc1ccccc1 (configuration not stated) | 5.9 µM (active) | 0.59 µM (active) | 0.187 µM (active) | 0.344 µM (active) | 1.66 µM (active) | 3.72 µM (active) |  | 0.296 µM (active) | 3.43 µM (active) |  | 19.3 µM (active) | 2.09 µM (active) |  |  |  | 5.9 µM (active) | 4.69 µM (active) | 0.271 µM (active) | inactive |  |
| C[C@@]12C(=O)OC(=O)[C@@]1(C)C1CCC2O1 | 2.09 µM (active) | 4.69 µM (active) | 2.35 µM (active) | 2.17 µM (active) | 2.35 µM (active) | inactive |  |  | 8.63 µM (active) | 1.87 µM (active) | 2.43 µM (active) | 5.9 µM (active) | 1.87 µM (active) |  |  |  | 2.96 µM (active) | 3.83 µM (active) | 9.27 µM (active) | 3.29 µM (active) |
| CCN(CC)CCNC(=O)c1c(C)[nH]c(C=C2C(=O)Nc3ccc(F)cc32)c1C | 34 µM (active) | 5.4 µM (active) | 1.08 µM (active) | 17.7 µM (active) | 7.62 µM (active) | 21.5 µM (active) |  | 4.29 µM (active) |  | 17.1 µM (active) | 1.4 µM (active) | 9.59 µM (active) | 13.6 µM (active) | 17.1 µM (active) | 27 µM (active) |  | 4.29 µM (active) | 22.1 µM (active) | 10.7 µM (active) | 10.7 µM (active) |
| O=C(NNC(=O)c1ccc(CNS(=O)(=O)c2ccc(F)c(Cl)c2)cc1)c1ccccc1 | inactive | inactive | inactive | inactive | inactive | inactive |  |  | inactive | inactive | inactive | inactive | inactive | inactive | inactive | inactive | inactive | inactive |  |  |
| CCc1c(O)cc(O)c(C(=O)c2ccc(OCCN3CCOCC3)c(OC)c2)c1CC(=O)N(CCOC)CCOC | 1.18 µM (active) | 0.935 µM (active) | 0.526 µM (active) | 1.09 µM (active) | 4.18 µM (active) | inactive | 0.935 µM (active) |  |  | 1.32 µM (active) |  | 0.526 µM (active) |  |  |  | 1.18 µM (active) |  | 6.81 µM (active) |  |  |
| C[C@H]1O[C@H](O[C@H]2[C@H](O)[C@@H](O)[C@@H](O[C@H]3[C@H](O)[C@@H](O)C(O)O[C@H]3CO)O[C@H]2CO)[C@H](O)[C@@H](O)[C@H]1N[C@H]1C=C(CO)[C@@H](O)[C@H](O)[C@@H]1O (some centres not stated) | 4.69 µM (active) | 0.187 µM (active) | 33.2 µM (active) | 1.72 µM (active) | inactive | inactive |  | 2.35 µM (active) | 2.17 µM (active) | inactive | 2.17 µM (active) | inactive |  | inactive | inactive | inactive | 2.35 µM (active) | inactive |  |  |
